# Measurements as given in paper doi:10.1101/2024.03.05.583629.
# Biological target: pT7_6His-AlfaTag-HOXD13 (human, UniProt P35453 263-343)
# Assay: PADIT-seq
# Details: dsDNA, one strand shown
# Chain of pT7_6His-AlfaTag-HOXD13 (P35453 263-343): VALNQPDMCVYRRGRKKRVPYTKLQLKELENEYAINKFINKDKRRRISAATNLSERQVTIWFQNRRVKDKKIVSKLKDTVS
row,Sequence,binding signal [log2FC]
1,CTCGAGGATATCAAGATCTGGCCTCGGCCGCCCAGTTGGAACCTCTAGCTAGCCGACTCACTATAGGGATAATCGCCCTGAGCAAAGACC,-0.996 ± 0.138
2,CTCGAGGATATCAAGATCTGGCCTCGGCCTTGTAAAAGGAACCTCTAGCTAGCCGACTCACTATAGGGATAATCGCCCTGAGCAAAGACC,2.9 ± 0.088
3,CTCGAGGATATCAAGATCTGGCCTCGGCATTTTAGGTGGAACCTCTAGCTAGCCGACTCACTATAGGGATAATCGCCCTGAGCAAAGACC,0.159 ± 0.111
